# Data published in PubChem BioAssay (NCATS).
# Values joined by “and” are separate entries in the source; they are usually repeats but may differ in a detail not shown here. Identical values can stand only once. Records with an inconclusive call do not appear. Unmarked numbers belong to inactive results. Active and inactive are the calls of the source. Calls follow the shape of the full dose curve.
# Assays:
# [1] = biological target: Bile acid receptor (Homo sapiens) (UniProt Q96RI1); assay: qHTS assay for small molecule agonists of farnesoid X receptor signaling (AID 588527); details: HEK293T FXR-UAS-bla, beta-lactamase ratio, 16 h; activation: active compounds read high;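 also: 0% = vehicle basal and 100% = reference agonist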
# Chain of Bile acid receptor (Homo sapiens) (Q96RI1 whole entry, looked up): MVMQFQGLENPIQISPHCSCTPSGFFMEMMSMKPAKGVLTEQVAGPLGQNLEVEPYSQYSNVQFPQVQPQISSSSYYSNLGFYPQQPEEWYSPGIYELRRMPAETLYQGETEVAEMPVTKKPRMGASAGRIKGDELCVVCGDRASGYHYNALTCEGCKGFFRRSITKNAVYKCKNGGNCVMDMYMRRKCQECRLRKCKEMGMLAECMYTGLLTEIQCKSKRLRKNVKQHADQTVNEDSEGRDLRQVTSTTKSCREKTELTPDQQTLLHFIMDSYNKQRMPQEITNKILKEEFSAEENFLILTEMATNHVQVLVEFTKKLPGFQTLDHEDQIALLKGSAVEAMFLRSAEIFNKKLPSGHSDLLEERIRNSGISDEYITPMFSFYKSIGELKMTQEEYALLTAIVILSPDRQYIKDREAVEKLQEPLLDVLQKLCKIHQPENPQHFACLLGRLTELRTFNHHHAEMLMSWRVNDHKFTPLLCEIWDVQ
# Outline: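 Agonist-mode beta-lactamase reporter in GeneBLAzer FXR-UAS-bla HEK293T cells, titration up to 92 uM, 16 h exposure at 37 C, CCF4 fluorescence. Response scaled to DMSO (0%) and 100 uM chenodeoxycholic acid (100%), then Hill-fitted for EC50 and efficacy.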
# [2] = biological target: Peroxisome proliferator-activated receptor delta (Homo sapiens) (UniProt Q03181); assay: qHTS assay for small molecule agonists of peroxisome proliferator-activated receptor delta signaling (AID 588534); details: HEK293T PPARdelta-UAS-bla, beta-lactamase ratio, 18 h; series mostly up to 76.7 µM;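 also: 0% = DMSO basal wells and 100% = positive control agonist at 10 µM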
# Chain of Peroxisome proliferator-activated receptor delta (Homo sapiens) (Q03181 whole entry, looked up): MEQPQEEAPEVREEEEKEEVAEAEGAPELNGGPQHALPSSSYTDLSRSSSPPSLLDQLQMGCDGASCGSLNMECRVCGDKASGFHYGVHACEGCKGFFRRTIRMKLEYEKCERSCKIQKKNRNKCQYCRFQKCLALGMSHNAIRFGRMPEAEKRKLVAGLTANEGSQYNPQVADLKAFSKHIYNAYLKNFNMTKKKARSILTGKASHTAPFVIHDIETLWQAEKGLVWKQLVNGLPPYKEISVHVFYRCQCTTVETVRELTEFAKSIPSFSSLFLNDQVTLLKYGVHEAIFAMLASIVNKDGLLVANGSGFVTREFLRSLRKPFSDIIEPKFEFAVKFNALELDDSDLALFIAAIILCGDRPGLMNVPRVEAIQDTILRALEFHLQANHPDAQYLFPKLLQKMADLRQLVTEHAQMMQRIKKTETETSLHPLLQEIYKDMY
# Outline: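 Cells carrying a PPAR-delta beta-lactamase reporter were treated with compounds for 18 h at 37 °C in agonist mode. CCF4 fluorescence was read after 2 h; EC50 and efficacy from Hill fits.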
Compound,activation [1],outcome [2]
C[Si](C)(Cl)[Si](C)(C)Cl,0.0904%,inactive
CCCCC(CC)CNCC(CC)CCCC (stereo not given),-2.36%,inactive
CC(=O)N(CCN(C(C)=O)C(C)=O)C(C)=O,1.43%,inactive
O=[N+]([O-])c1ccc(CCO)cc1,-0.12%,inactive
CCCCCC/C(C=O)=C\c1ccccc1,-2.14%,inactive
CCCCCCCC[Si](Cl)(Cl)Cl,0.799%,inactive
CCCCC/C=C/C=C/C=O,3.19% and -0.429%,inactive
Nc1cc(Cl)c([N+](=O)[O-])cc1O,-1.43%,inactive
CCCC/C=C\CCCCCCCCO,-5.44%,inactive
OCc1cccc(Oc2ccccc2)c1,-0.998%,inactive
CCCCCCCCCCCCC1CO1 (stereo not given),-2.55%,inactive
c1ccc(B(c2ccccc2)c2ccccc2)cc1,2.92%,inactive
BrC/C=C/CBr,1.2%,inactive
O=Cc1cccc(Br)c1,-4.69%,inactive
IC(I)I,0.284% and 0.834%,inactive
Oc1c(Cl)ccc(Cl)c1Cl,-2.11%,inactive
c1ccc(COCc2ccccc2)cc1,-1.69%,inactive
Nc1ccc(N=Nc2ccccc2)c(N)c1,-2.91%,inactive
O=C1CCC(=O)O1,-2.49%,inactive
CCCCCO,-1.91%,inactive

Compound,activation [1],outcome [2]
Cc1ccc(N)c(S(=O)(=O)O)c1,4.47%,inactive
Cc1ccc(N=Nc2c(O)ccc3ccccc23)c([N+](=O)[O-])c1,-0.458%,inactive
O=S(=O)(O)c1ccc(N=Nc2c(O)ccc3cc(S(=O)(=O)O)ccc23)cc1,-1.3%,inactive
CC1(C)C(=O)N(Br)C(=O)N1Br,1.27%,inactive
O=C(O)C(Oc1ccc(Cl)cc1)Oc1ccc(Cl)cc1,-1.96%,inactive
CCC(=O)C1C(=O)CC(C(=O)O)CC1=O (stereo not given),-1.69%,inactive
CCCCCCCC/C=C\CCCCCCCC(=O)N(CCO)CCO,0.527%,inactive
CCCOCC(C)OCC(C)O (stereo not given),1.34%,inactive
O=C(O)c1ccc([N+](=O)[O-])cc1,-2.8% and 1.45%,inactive
Cc1ccc(C#N)cc1,-2.61%,inactive
C/C=C/C/C=C\CCCCCCCCOC(C)=O,-4.9%,inactive
Cc1ccc(N=Nc2c(O)ccc3ccccc23)c(C)c1,-0.864%,inactive
CCCCCCCCCc1ccccc1,2.7%,inactive
Cc1cccc2ccccc12,-0.539%,inactive
Cc1c(C(=O)O)cccc1[N+](=O)[O-],-2.92%,inactive
N#Cc1ccccc1,-3.25%,inactive
C=Cc1ccccc1C=C,-0.167%,inactive
COC(=O)c1c(Cl)nn(C)c1S(=O)(=O)NC(=O)Nc1nc(OC)cc(OC)n1,3.79%,inactive
Cc1ccccc1OCC1CO1 (stereo not given),-1.27%,inactive
Cc1ccc(S(N)(=O)=O)cc1,0.771% and -1.64%,inactive

Compound,activation [1],outcome [2]
Cc1ccc(C)c(N)c1,-1.33%,inactive
O=C(O)c1ccc(Cl)c(Cl)c1,-2.87%,inactive
CC(C)c1cccc(C(C)C)c1,-1.96%,inactive
CCCCCCCCCC(=O)OC,-0.517%,inactive
O=C(O)CCSSCCC(=O)O,-1.56%,inactive
CC(=O)OC(C)C,-1.76%,inactive
Nc1cccc2c(=O)[nH][nH]c(=O)c12,1.93%,inactive
O=C(O)c1cccc(C(=O)O)c1,-0.333%,inactive
C=C(C)C1CC=C(C)C(OC(C)=O)C1 (stereo not given),-0.422%,inactive
CS/C(=N\O)C(=O)N(C)C,-1.99%,inactive
COc1cc(Cl)c(OC)cc1N,-0.889%,inactive
CC(O)CO (stereo not given),1.32% and -0.791%,inactive
Nc1cccc([N+](=O)[O-])c1,-0.749%,inactive
CC1(C)CC(NCCCCCCNC2CC(C)(C)NC(C)(C)C2)CC(C)(C)N1,5.33%,inactive
CCCCCCC(O)CCCCCCCCCCC(=O)O (stereo not given),3.12%,inactive
CC(COc1ccc(C(C)(C)C)cc1)OS(=O)OCCCl (stereo not given),3.02%,inactive
C=Cc1ccccc1Cl,0.519%,inactive
CC(=O)CC(=O)Nc1ccccc1,0.0824% and -0.252%,inactive
BrC1CCC(Br)C(Br)CCC(Br)C(Br)CCC1Br (stereo not given),3.55%,inactive
O=C1OC(=O)c2c(Cl)c(Cl)c(Cl)c(Cl)c21,-0.745% and 3.66%,inactive
